# Rows were chosen to be rich in hits. Some 0.92% of all compounds tested hit in one or more screens of this group.
# LAP4 TOR yeast: alters LAP4-GFP fluorescence in TOR pathway yeast screen; S. cerevisiae LAP4-GFP multiplex, flow cytometry GFP, 3 h; median GFP as percent of DMSO wells; GFP response vs DMSO, % at 10 µM; 320,000 tested, 0.34% active;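 active = GFP response vs DMSO above a set limit, about the screen mean plus 3 SD, cut at about 150% in these data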
# AGP1 TOR yeast: yeast TOR pathway AGP1-GFP modulation. 320,000 tested, 0.02% active. S. cerevisiae AGP1-GFP multiplex flow cytometry, 3 h; GFP as percent of DMSO wells. GFP response vs DMSO, % at 10 µM;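 active = GFP response relative to DMSO above a set limit, near screen average plus 3 SD, cut at about 150% in these data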;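 note: median GFP channel fluorescence of the gated AGP1 strain per well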
# MEP2-GFP yeast: yeast TOR pathway MEP2-GFP modulation | GFP response vs DMSO, % at 10 µM | S. cerevisiae MEP2-GFP strain, flow cytometry GFP, 3 h; 100% = DMSO control level | 330,000 tested, 0.51% active;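 active = GFP response versus DMSO above a set limit, roughly screen mean plus 3 SD, cut at about 180% in these data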;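 note: median GFP fluorescence of the barcode-gated MEP2-GFP cells per well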
# CIT2-GFP yeast: modulators of TOR pathway CIT2-GFP in S. cerevisiae; AID 2029; S. cerevisiae CIT2-GFP strain, flow cytometry, 3 h; 100 means same as DMSO wells; 320,000 tested, 0.065% active; GFP response vs DMSO, % at 10 µM;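 active = GFP response relative to DMSO above a set limit, near the screen mean plus 3 SD, cut at about 150% in these data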;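 note: ratio of well median GFP fluorescence to mean of DMSO wells on the plate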
# RPL19A TOR yeast: modulators of TOR pathway RPL19A-GFP in S. cerevisiae; S. cerevisiae RPL19A-GFP strain, flow cytometry, 3 h; hits give low values; percent response vs DMSO, % at 10 µM; 330,000 tested, 0.3% active; AID 2025;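 active = percent response vs DMSO below 50%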;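 note: median channel GFP fluorescence of the barcoded RPL19A-GFP strain; lower means less RPL19A-GFP as with rapamycin TOR inhibition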
# LAP4 cherry2: second confirmation of modulators of TOR reporter LAP4-GFP in yeast; shares compounds with LAP4 TOR yeast; S. cerevisiae LAP4-GFP strain, flow cytometry GFP, 3 h; GFP response vs DMSO, % at 10 µM; 590 tested, 20% active;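 active = GFP signal as percent of the solvent control above about 150%, meaning raised reporter expression, limit read from the data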
# MEP2 cherry2: yeast MEP2-GFP modulation, second cherry pick | GFP response vs DMSO, % at 10 µM | S. cerevisiae MEP2-GFP strain, flow cytometry GFP, 3 h | 590 tested, 10% active | shares compounds with LAP4 TOR yeast;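 active = GFP signal above 150% of the solvent control wells, that is a rise of more than half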;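 note: median channel GFP fluorescence of all gated yeast cells per well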
# RPL19A-GFP pick2: yeast RPL19A-GFP TOR reporter modulation, second cherry pick; shares compounds with LAP4 TOR yeast; S. cerevisiae RPL19A-GFP strain, flow cytometry GFP, 3 h; hits give low values; 100% means same as DMSO wells; GFP response vs DMSO, % at 10 µM; 590 tested, 3% active; AID 2623;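 active = under 65% GFP response relative to DMSO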;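 note: median GFP channel fluorescence per well over the all cells gate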
# CIT2-GFP pick2: second confirmation of modulators of TOR reporter CIT2-GFP in yeast; AID 2624; GFP response vs DMSO, % at 10 µM; S. cerevisiae CIT2-GFP strain, flow cytometry GFP, 3 h; DMSO control wells read 100%; 590 tested, 8% active; shares compounds with LAP4 TOR yeast;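 active = GFP response vs DMSO above about 150%, limit read from the data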;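 note: median green fluorescence per well over all gated yeast cells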
# AGP1-GFP pick2: second confirmation of modulators of TOR reporter AGP1-GFP in yeast. shares compounds with LAP4 TOR yeast. S. cerevisiae AGP1-GFP strain, flow cytometry GFP, 3 h. percent response vs DMSO, % at 10 µM. 590 tested, under 10 active. AID 2643;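 active = over 150 percent of DMSO response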;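 note: median GFP channel fluorescence over all cells without mother daughter split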
# Yeast autofluor: yeast s288c autofluorescence artifact, counter-screen; shares compounds with LAP4 TOR yeast; S. cerevisiae s288c, 520 nm autofluorescence, flow cytometry, 3 h; hits give high values; zero means same as solvent-only cells; fluorescence change (kMESF span) at 33 µM; 610 tested, under 10 active;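 active = fluorescence span over the dose series, or activity score, above about 33, limit read from the data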
# Yeast autofl DR: TOR screen hit shows autofluorescence in yeast s288c; shares compounds with LAP4 TOR yeast; S. cerevisiae s288c parental, compound autofluorescence, flow cytometry, 3 h; fluorescence change (span) at 33 µM; 110 tested, under 10 active;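 active = fluorescence change span, or the activity score built from it, above 25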
# TORC1 bypass: stops wildtype yeast growth while TORC1 bypass cells still grow | shares compounds with LAP4 TOR yeast | AID 504456 | growth rating (0-3) at 30 µM | 120 tested, under 10 active | S. cerevisiae BY4741 spot growth rating, 48-72 h; hits give low values;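 active = growth rating at most 1 for wild type yeast while the TORC1 bypass strain still grows fully, rated 3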
# Hits are given with their value; n = inactive; x = not tested or not shown.
SMILES,LAP4 TOR yeast,AGP1 TOR yeast,MEP2-GFP yeast,CIT2-GFP yeast,RPL19A TOR yeast,LAP4 cherry2,MEP2 cherry2,RPL19A-GFP pick2,CIT2-GFP pick2,AGP1-GFP pick2,Yeast autofluor,others
CCOC(=O)Cn1cc(/C=C/[N+](=O)[O-])c2ccccc21,154,n,n,n,n,x,x,x,x,x,n,
CCCCOc1ccc(C2OC34CCCCC3C(C#N)(C#N)C2(C#N)C(=N)O4)cc1 (stereo unspecified),n,n,n,n,n,x,x,x,x,x,x,
COc1cc(C=C2C(=O)c3ccccc3C2=O)cc(OC)c1OC,n,n,n,n,n,n,n,n,n,n,n,
CN1C(=S)SC(C)(C)C1N(O)C(=O)Nc1ccc(Cl)cc1 (stereo unspecified),n,n,n,x,n,x,x,x,x,x,x,
O=C1N(c2ccccc2C(F)(F)F)O[C@@]1(c1ccccc1)C1CCCCC1,n,n,n,n,n,n,n,n,n,n,n,
O=C(CCC(=O)Nc1cccnc1)Nc1cccnc1,n,n,n,n,n,x,x,x,x,x,x,
CCOC(=O)c1c(-c2ccccc2)oc2ccc(O)c(CN(C)C)c12,n,n,n,n,n,x,x,x,x,x,x,
COc1ccc2[nH]c3ccccc3c2c1,n,n,n,n,n,x,x,x,x,x,x,
CC(C)(C)C(=O)NC(=S)NNC(=O)c1sc2ccccc2c1Cl,233,n,n,n,n,x,x,x,x,x,n,
c1ccc(-c2nnc(-c3ccccn3)nn2)nc1,n,n,n,n,n,x,x,x,x,x,x,
Cc1cccc(N2C(=O)C(Cl)=C(Nc3c(C)n(C)n(-c4ccccc4)c3=O)C2=O)c1C,n,n,n,n,n,x,x,x,x,x,n,
O=C(CSc1ccc(-c2ccccn2)nn1)Nc1ccc(F)cc1F,n,n,n,161,n,n,n,n,n,n,x,
COCCCNC(=O)C(=O)NCC1CCCN1S(=O)(=O)c1cccs1 (stereo unspecified),205,n,n,n,n,n,n,n,n,n,x,
Cc1cccc(C(=O)NNC(=O)Nc2ccccc2)c1,n,n,n,n,n,x,x,x,x,x,x,
CCC(C)Nc1nc(N)c([N+](=O)[O-])c(Nc2cccc(F)c2)n1 (stereo unspecified),x,x,x,x,x,x,x,x,x,x,x,Yeast autofl DR=n;TORC1 bypass=n
O=C1C=CC(=O)N1c1cccc(-c2ccccc2)c1,206,n,n,n,n,x,x,x,x,x,n,
COc1ccc(-c2nc3ccccc3c(=O)n2CCCN2CCOCC2)cc1,n,n,n,n,n,x,x,x,x,x,x,
CC(=O)NCC1CCCN(Cc2cn(-c3ccccc3)nc2-c2ccc3c(c2)OCO3)C1 (stereo unspecified),192,n,n,n,n,n,n,n,n,n,x,
NC(=O)c1ccc(NC(=O)c2ccc3c(c2)CCN3S(=O)(=O)c2ccccc2)cc1,n,n,n,n,n,x,x,x,x,x,x,
